Results taken from PubChem BioAssay (NCI).
This is part of a sample that, as a whole, favours compounds with a hit. Of some 83,000 tested, about 20% had one in any assay.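 For each line, cells grew in 96-well plates with the test compound present at a single concentration for 48 hours.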 Unmarked numbers belong to inactive results. Calls of active or inactive are those of the source. How the source made its calls: active means growth percent below 10; inactive means the rest.

How the values were obtained:
Assay in all cases: NCI-60 one-dose screen, 48 h (100 = growth as untreated, 0 = no growth, -100 = all killed)
Settings in all cases: 10 µM unless noted
T-47D breast = system: T-47D breast
BT-549 breast = system: BT-549 breast
MDA-MB-435 melanoma = system: MDA-MB-435 melanoma
MCF7 breast = system: MCF7 breast
HCT-116 colon = system: HCT-116 colon
HCC-2998 colon = system: HCC-2998 colon
KM12 colon = system: KM12 colon
SW-620 colon = system: SW-620 colon

| SMILES | growth (T-47D breast) | growth (BT-549 breast) [%] | growth (MDA-MB-435 melanoma) | growth (MCF7 breast) | growth (HCT-116 colon) | growth (HCC-2998 colon) [%] | growth (KM12 colon) | growth (SW-620 colon) |
| --- | --- | --- | --- | --- | --- | --- | --- | --- |
| Cc1cc(=O)oc2cc(OCCn3c(C)nn(-c4ccc(Cl)cc4)c3=O)ccc12 | 47.4% | 56.7 | -38.6% (active) | 15.8% | 15.1% | 46.7 | 31.4% |  |
| O=C(c1ccc(Cl)cc1)c1ccc(Cl)cc1 | 101% |  | 107% | 104% | 110% | 96.7 | 110% | 103% |
| COc1ccc(-c2cc(-c3cccnc3)nc3sc(C(=O)Nc4ccccc4)c(N)c23)cc1OC | 55.8% |  | 76.1% | 65.4% | 50.5% | 80.3 | 61.3% | 85.5% |
| Nc1nc2c(nnn2Cc2ccc(Cl)c(Cl)c2)c(=O)[nH]1 | 84.3% | 99.4 |  | 93.7% | 104% | 116 | 90.2% | 99.9% |
| COc1ccc(-c2nnc3c4[nH]cnc4ncn23)c(OC)c1 | 28.5% |  | 13.2% | 7.19% (active) | 14.8% | 26.3 | 22.5% | 23.2% |
| Cc1cc(C)cc(S(=O)(=O)n2ccc(-c3ccc4c(c3)CCC(C)(C)O4)n2)c1 | 58.2% |  | 93.8% | 81.5% | 77.8% | 88.2 | 82.7% | 88.3% |
| COc1cc(/C=C/c2cc(/C=C/c3ccc(O)c(OC)c3)n(C(=O)Cc3ccccc3)n2)ccc1O | -7.75% (active) |  | -10.2% (active) | -0.783% (active) | 1.23% (active) | 17.2 | 9.39% (active) | 4.63% (active) |
| O=Nc1c2cccnc2n2nnc3ccc(Cl)cc3c12 | 12.1% |  | 70.4% | -10.6% (active) | 0.54% (active) | 93.1 | 25.2% | -67.3% (active) |
| COc1ccc(CNC(=O)c2c(C)n([O-])c3ccccc3[n+]2=O)cc1 | 81.3% | 76.8 | 124% | 91% | 97.9% |  | 131% | 108% |
| CCOC(=O)N1CCC(N=C2CSc3nnc(-c4cc(C(F)(F)F)cc(C(F)(F)F)c4)n3N2)CC1 | 34% |  | 24.9% | 13.6% | -10.9% (active) |  | 34.5% | 36.2% |
| CCCCCCCSc1ncnc2[nH]ncc12 | 51.9% | 88.4 |  | 81.7% | 62.7% | 119 | 83.2% | 61.9% |
| Oc1ccc(/C=N/Nc2nc3ccccc3s2)c(O)c1 | 26.8% | 43.8 | 39.7% | 26.5% | 25.2% |  | 15.7% | 41.9% |
| COc1cc(/C=C/c2cc(/C=C/c3ccc(O)c(OC)c3)n(C(=O)c3ccc(Cl)cc3)n2)ccc1O | 11.2% |  | -45.2% (active) | 20.1% | 0.953% (active) | 52 | 10.8% | 16.4% |
| COc1ccc(NC(=O)c2ccccc2-c2ccccc2)c(C(N)=O)c1 | 34% |  | -22.6% (active) | 25.5% | 27% | 76.7 | 19.2% | 24.7% |
| COc1ccc(CC(=O)Nc2nn3c(-c4cc(C(F)(F)F)cc(C(F)(F)F)c4)nnc3s2)cc1 | 42.7% |  | 57.1% | 66.9% | 61.9% |  | 65.7% | 84.2% |
| COc1ccc(-c2cc(-c3cccnc3)nc(S(=O)(=O)CC(=O)Nc3ccc(C)cc3)c2C#N)cc1OC | 64% |  | 98.6% | 88.4% | 85.8% | 91.9 | 95.9% | 98.3% |
| COc1cccc(C=Nc2cc(C(C)C)c(O)cc2C)c1O | 51.7% | 101 |  | 92.5% | 99.1% | 115 | 109% | 105% |
| COc1ccc(NC(=O)c2ccc(-c3ccccc3)cc2)c(C(N)=O)c1 | 88.6% |  | 98.5% | 96.6% | 106% | 102 | 99.2% | 110% |
| C=C(CN1CCc2c([nH]c3ccccc23)C1)c1ccc(C(=O)Nc2ccon2)cc1 | 22.8% | 55.4 | 101% | 87.7% | 91.9% |  | 141% | 102% |

| SMILES | growth (T-47D breast) | growth (BT-549 breast) [%] | growth (MDA-MB-435 melanoma) | growth (MCF7 breast) | growth (HCT-116 colon) | growth (HCC-2998 colon) [%] | growth (KM12 colon) | growth (SW-620 colon) |
| --- | --- | --- | --- | --- | --- | --- | --- | --- |
| COc1ccc(NC(=O)[C@@H]2C[C@H]2c2ccccc2)c(C(N)=O)c1 | 91.1% |  | 51.8% | 97.7% | 108% | 94.7 | 87.4% | 90.9% |
| COc1cccc(-c2nc3cc(NC(=O)c4ccc(Cl)c(C#N)c4)ccc3o2)c1 | -20.4% (active) |  | -73.3% (active) | 8% (active) | -92.2% (active) | 29.6 | -51.8% (active) | 46.9% |
| Cn1c(=O)c2[nH]c(=S)n(Cc3ccccc3)c2n(C)c1=O | 98.8% | 106 | 119% | 101% | 98.2% |  | 109% | 100% |
| O=C(Nc1ccccc1OC(=O)c1ccccc1)c1ccccc1 | 67% | 72.7 | 104% | 27.2% | 9.26% (active) |  | 25.7% | 23.6% |
| O=C(Nc1nn2c(-c3cc(C(F)(F)F)cc(C(F)(F)F)c3)nnc2s1)C1CCCC1 | 11.6% |  | 12.5% | 6.67% (active) | -29.7% (active) |  | 11.1% | 15.5% |
| NC(=O)c1cc(Cl)ccc1NC(=O)c1ccccc1-c1ccccc1 | 26.9% |  | -63.7% (active) | 25.4% | 23.2% | 49.3 | 16.9% | 27.4% |
| COc1ccc2c(c1)CC[C@@H]1[C@@H]2CC[C@]2(C)[C@@H](O)C(=O)C[C@@H]12 | 106% | 103 | 102% | 129% | 99.7% |  | 110% | 105% |
| O=C(Nc1ccc2c(c1)C(=O)c1ccccc1-2)c1ccccc1 | 73.2% | 104 | 101% | 48% | -20.7% (active) |  | 87.3% | 55.4% |
| Fc1ccc(-c2nn3c(-c4cc(C(F)(F)F)cc(C(F)(F)F)c4)nnc3s2)cc1 | 51.8% |  | 76.3% | 68.7% | -17.3% (active) |  | 77.5% | 65.8% |
| Cc1ccc2nc(SCC(=O)Nc3ccc(-c4nc5ccccc5s4)c(Cl)c3)[nH]c2c1 | 99.2% | 103 | 111% | 90.6% | 101% |  | 115% | 111% |
| C1=C(Cc2ccccc2)n2cnc3ncnc(c32)S1 | 29.6% |  | 26.5% | 20.3% | 57.1% | 70.2 | 69.6% | 69% |
| COc1ccc(-n2cnc3cc(C(=O)N4CCCCC4)ccc32)cc1 | 91% |  | 102% | 103% | 98.3% | 104 | 107% | 104% |
| O=c1sc2ncnc3ncn1c32 | 34.5% |  | 29.5% | 22.4% | 50.9% | 79.5 | 70% | 73.1% |
| FC(F)(F)c1cc(-c2nnc3n2N=C(N2CCCC2)CS3)cc(C(F)(F)F)c1 | 64% |  | 96.8% | 95.3% | 42.5% |  | 89.2% | 95.9% |
| OC(c1cc(-c2cccc(Cl)c2)nc2ccccc12)C1CCCCN1 (centres undefined) | -71.6% (active) | 67 | -56.9% (active) | -86.9% (active) | -89.8% (active) |  | -88.1% (active) | -66.6% (active) |
| CC1CN(C2CCCCC2)C(=O)NC1=O (centres undefined) | 93% | 104 | 112% | 101% | 101% |  | 111% | 102% |
| COc1ccc([N+](=O)[O-])c(S(=O)(=O)c2ccc(Cl)cc2)n1 | 65.2% |  | 40.9% | 18.1% | 20.9% | 104 | 97.7% | 14.4% |
| NS(=O)(=O)c1ccc(N2CC(c3nc4ccccc4[nH]3)CC2=O)cc1 (centres undefined) | 88.8% |  | 104% | 94.9% | 104% | 99.1 | 97.6% | 104% |
